Data taken from PubChem BioAssay (NCATS).
Inconclusive results are not listed. Unmarked numbers belong to inactive results. Activity calls are given as the source filed them. Calls come from the whole dose curve; as a rule, active = well fitted cell-killing curve with a large enough effect; inconclusive = small, poorly fitted or top-dose-only effect; inactive = flat fitted curve, though single readings scatter.

Test: Cell Viability - LYMP2-023 (AID 975);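 note: cells exposed to compound for 24 hours at 37 °C; nearly all actives have a fitted effect of over 55% in size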;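 for activity change, negative = cytotoxicity: cellular ATP measured by luciferase luminescence as viability proxy; plate controls were DMSO only for no effect and 92 µM tetraoctylammonium bromide control for full effect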
Details: LYMP2-023 lymphoblastoid cell viability; series mostly up to 92.2 µM; activity change, negative = cytotoxicity: at the top concentration
How it was run: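 LYMP2-023 human lymphoblastoid cells, 2500/well, preincubated 5 hr at 37 C, then compound-treated 24 hr at 37 C in complete medium. CellTiter-Glo luminescence (ATP) after 30 min at room temperature; AC50 from Hill-equation fits; tetraoctylammonium bromide positive control.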
Potency is the fitted concentration of half-maximal effect.

| SMILES | activity change, negative = cytotoxicity | Potency |
| --- | --- | --- |
| Oc1ccccc1-c1ccccc1 | -4.65% | – |
| Oc1ccc(Cl)cc1Cc1ccccc1 | -1.36% | – |
| N[C@@H](Cc1ccc(N(CCCl)CCCl)cc1)C(=O)O | – | 39.8 µM (active) |
| OCCOc1ccccc1 | -6.24% | – |
| NCC(O)c1ccc(O)cc1 (centres undefined) | -3.47% | – |
| CCCC(C)(COC(N)=O)COC(=O)NC(C)C (centres undefined) | 6.52% | – |
| c1ccc2c(c1)Nc1ccccc1S2 | -3.21% | – |
| CCOP(=S)(OCC)Oc1cc(C)nc(C(C)C)n1 | 3.4% | – |
| CNCC(O)c1ccc(O)cc1 (centres undefined) | -2.94% | – |
